Screens deposited in PubChem by National Center for Advancing Translational Sciences (NCATS).
Hits are enriched below; roughly 1% of the tested compounds scored in any of these assays.
FEN1 inhibitor: inhibitors of human flap endonuclease 1; P39748; Recombinant FEN1 flap cleavage, fluorescence, 15 min; Potency, µM (series often up to 114 µM), for the others: top-dose activity change, negative = inhibition, actives largely listed as inhibitors; 0.35% of 390,000 active; also: % is scaled to controls: 0 for no effect and ±100 for the full control effect; nearly all actives have a fitted effect of over 65% in size
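Compounds are tested as a concentration series against 10 nM FEN1; after a 15 min room-temperature preincubation, 50 nM substrate starts cleavage, with plate reads at 0 and 15 min. Normalized responses are fitted by a Hill equation.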
APE1 inh: blocks human APE1 abasic DNA cleavage; P27695; recombinant APE1, TAMRA/BHQ-2 abasic DNA cleavage fluorescence; Potency, µM (doses to about 65.8 µM), for inactives: at the top dose activity change, negative = inhibition, most hits filed as inhibitors; 0.35% of 350,000 active;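 also: plate controls were vehicle for no effect and reference inhibitor for full effect; nearly all actives have a fitted effect of over 55% in size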
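Measures dequenching upon AP-site incision of a 5'-TAMRA/3'-BHQ-2 THF-containing duplex, 50 nM; human APE1 0.75 nM after 15 min room-temperature exposure to compound; kinetic three-point read at one-minute spacing.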
RECQ1 inh: RECQ1 (human) helicase inhibition; P46063; RECQ1 DNA unwinding, red fluorescence kinetic read; Potency, µM (titrated, usually from 57.3 µM), without a hit: top-dose activity, negative = inhibition, actives largely listed as inhibitors; 0.54% of 240,000 active; AID 2549;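 also: plate controls were vehicle for no effect and no enzyme for full effect; nearly all actives have a fitted effect of over 30% in size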
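RECQ1T1 50 nM; forked duplex (20 bp + 30-nt ss tails) 200 nM, ATP 2 mM final; pH 8.0, 2 mM MgCl2, 2.5 ug/ml poly(dI-dC); 15 min compound preincubation; discontinuous kinetic read over 2 h at RT.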
WRN helicase inh-1: WRN helicase (human) inhibition | Q14191 | WRN helicase unwinding, fluorescent forked duplex, kinetic | Potency, µM (titrated, usually from 114 µM), without a hit: at the top dose activity change, negative = inhibition, usual class: inhibitors | 0.46% of 360,000 active; also: % is scaled to controls: 0 for no effect and ±100 for the full control effect; nearly all actives have a fitted effect of over 55% in size
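Kinetic red-fluorescence monitoring (525/598 nm) tracks WRN helicase activity after 100 nM fluorophore-quencher forked duplex and 2 mM ATP are added to 20 nM enzyme pretreated 15 min at room temperature with compound.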
L3MBTL1 inh: L3MBTL1 (human) inhibition | Q9Y468 | AlphaScreen L3MBTL1–H3K9me1 peptide binding | Potency, µM (doses to about 57.1 µM), inactives show at the top dose activity, negative = inhibition, most hits filed as inhibitors | 0.66% of 230,000 active | AID 485360; also: % is scaled to controls: 0 for no effect and ±100 for the full control effect; nearly all actives have a fitted effect of over 60% in size
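AlphaScreen proximity signal between nickel-chelate acceptor and streptavidin donor beads (final 10 ug/mL) reports binding of 50 nM L3MBTL1 to 75 nM biotin-H3 K9me1 peptide; complex incubated with compounds 30 min at room temperature; cefsulodin titration as control.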
BLM helicase inh-1: Bloom syndrome helicase (human) inhibition; recombinant BLM DNA unwinding, fluorescence dequenching; 0.2% of 350,000 active; Potency, µM (top dose mostly 56.1 µM), inactives show at the top dose activity change, negative = inhibition, most hits filed as inhibitors;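 also: plate controls were vehicle for no effect and no enzyme for full effect; nearly all actives have a fitted effect of over 35% in size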
Target sequence (P54132 whole entry, looked up): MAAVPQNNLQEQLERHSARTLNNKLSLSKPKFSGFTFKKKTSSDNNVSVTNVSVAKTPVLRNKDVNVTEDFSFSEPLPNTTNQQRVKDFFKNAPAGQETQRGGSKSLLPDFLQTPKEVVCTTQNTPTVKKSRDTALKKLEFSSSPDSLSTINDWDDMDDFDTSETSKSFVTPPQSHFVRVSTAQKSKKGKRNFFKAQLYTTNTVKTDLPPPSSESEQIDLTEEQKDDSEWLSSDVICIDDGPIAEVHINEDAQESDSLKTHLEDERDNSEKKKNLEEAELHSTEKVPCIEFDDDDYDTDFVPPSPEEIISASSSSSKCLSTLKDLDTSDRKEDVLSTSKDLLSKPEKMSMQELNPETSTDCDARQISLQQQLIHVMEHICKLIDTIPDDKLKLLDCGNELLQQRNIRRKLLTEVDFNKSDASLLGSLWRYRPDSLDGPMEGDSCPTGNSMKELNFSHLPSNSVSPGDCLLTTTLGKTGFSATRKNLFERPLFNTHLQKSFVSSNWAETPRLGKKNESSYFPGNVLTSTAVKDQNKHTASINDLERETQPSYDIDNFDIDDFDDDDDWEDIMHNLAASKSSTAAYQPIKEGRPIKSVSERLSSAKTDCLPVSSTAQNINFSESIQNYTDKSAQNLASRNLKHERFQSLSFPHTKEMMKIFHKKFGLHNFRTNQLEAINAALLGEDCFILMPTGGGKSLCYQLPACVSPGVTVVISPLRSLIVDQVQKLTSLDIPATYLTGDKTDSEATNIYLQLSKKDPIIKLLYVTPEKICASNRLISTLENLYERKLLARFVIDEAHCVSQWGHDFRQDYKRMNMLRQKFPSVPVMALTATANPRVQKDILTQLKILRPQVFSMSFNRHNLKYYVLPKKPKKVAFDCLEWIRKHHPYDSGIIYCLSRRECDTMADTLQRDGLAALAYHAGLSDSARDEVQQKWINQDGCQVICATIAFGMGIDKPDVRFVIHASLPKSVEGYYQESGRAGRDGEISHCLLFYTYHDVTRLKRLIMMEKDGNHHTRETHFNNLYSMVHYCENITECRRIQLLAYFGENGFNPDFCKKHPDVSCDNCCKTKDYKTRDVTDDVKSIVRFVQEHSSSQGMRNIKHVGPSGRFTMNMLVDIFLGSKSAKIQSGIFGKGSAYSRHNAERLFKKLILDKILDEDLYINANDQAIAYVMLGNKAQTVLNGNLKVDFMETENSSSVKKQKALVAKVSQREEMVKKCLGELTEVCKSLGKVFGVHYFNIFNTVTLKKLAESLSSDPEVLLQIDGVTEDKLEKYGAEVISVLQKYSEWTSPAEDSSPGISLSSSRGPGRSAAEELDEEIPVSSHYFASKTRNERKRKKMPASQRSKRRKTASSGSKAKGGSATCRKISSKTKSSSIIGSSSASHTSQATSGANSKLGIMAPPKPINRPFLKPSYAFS
WRN helicase inh-2: WRN helicase inhibition, cherry-pick retest; shares compounds with WRN helicase inh-1; WRN helicase DNA unwinding, fluorescence kinetic; Potency, µM (top dose mostly 57.1 µM), for inactives: at the top dose activity, negative = inhibition, actives largely listed as inhibitors; 63% of 610 active; also: nearly all actives have a fitted effect of over 65% in size
TO displacement: counter-screen for WRN helicase inhibitors: DNA binding. shares compounds with WRN helicase inh-1. thiazole orange DNA binding displacement, fluorescence. Potency, µM (top dose mostly 57.1 µM), for the others: at the top dose activity change, negative = inhibition, hits mostly inhibitors. 10% of 610 active;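 also: drop in dye fluorescence marks compound binding to DNA; % is scaled to controls: 0 for no effect and ±100 for the full control effect; nearly all actives have a fitted effect of over 60% in size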
BLM helicase inh-2: BLM helicase inhibition, WRN selectivity check | shares compounds with WRN helicase inh-1 | Recombinant BLM helicase DNA unwinding, red fluorescence | Potency, µM (series often up to 57.1 µM), for the others: at the highest dose activity change, negative = inhibition, usual class: inhibitors | 60% of 610 active | AID 720503; also: nearly all actives have a fitted effect of over 60% in size
Numbers without * were called inactive; [ ] = another dose, or the depositor's remark. Calls follow the shape of the dose curve; as a rule, active = well fitted curve in the direction sought with a large enough effect; inconclusive = small, poorly fitted or top-dose-only effect, or another doubt; inactive = no such curve, though single readings can be large; an effect the other way counts as inactive or inconclusive. Potency is read from the fitted curve at half-maximal effect.

`COC(=O)[C@H](C)[C@H](CC(C)C)NC(=O)[C@H](C)[C@H](CC(C)C)NC(=O)c1ccccn1` gave FEN1 inhibitor 1%, APE1 inh 1%, RECQ1 inh -3% and BLM helicase inh-1 -3%.
For COc1ccc(C2=C(N3CCN(c4cccc(C)c4C)CC3)c3ccccc3C2=O)cc1 the results were FEN1 inhibitor 10% and BLM helicase inh-1 -7%.
Screening COCCn1c(=O)sc2ccccc2c1=O returned FEN1 inhibitor 1%, APE1 inh 14%, RECQ1 inh 0%, WRN helicase inh-1 inconclusive, L3MBTL1 inh -18%, BLM helicase inh-1 0%, WRN helicase inh-2 6%, TO displacement -4% and BLM helicase inh-2 -11%.
`Nc1c(S(=O)(=O)O)cc(NC(=O)c2ccccc2)c2c1C(=O)c1ccccc1C2=O` gave FEN1 inhibitor inconclusive, APE1 inh 21µM*, WRN helicase inh-1 28µM*, BLM helicase inh-1 inconclusive, WRN helicase inh-2 12µM*, TO displacement 11µM* and BLM helicase inh-2 19µM*.
Screening CCOC(=O)C1CCCN(C(=O)c2cc(-c3ccco3)nc3ccccc23)C1 (stereo not given) returned FEN1 inhibitor 56µM*, APE1 inh 8.4µM*, WRN helicase inh-1 32µM*, L3MBTL1 inh 3.5µM*, WRN helicase inh-2 14µM*, TO displacement inconclusive and BLM helicase inh-2 1.7µM*.
COc1ccc(NC(=O)CN(C)CC(=O)Nc2ccccc2SC)cc1 was read as FEN1 inhibitor -1%, APE1 inh -3%, RECQ1 inh -2%, WRN helicase inh-1 28µM*, L3MBTL1 inh 11%, BLM helicase inh-1 4%, WRN helicase inh-2 -13%, TO displacement -9% and BLM helicase inh-2 -21%.
`C[C@@H]1CN([C@H](C)CO)C(=O)CCCn2cc(nn2)CO[C@H]1CN(C)C(=O)Nc1ccccc1C(F)(F)F` gave WRN helicase inh-1 9%.
`COc1ccc(-n2c(O)c(/C=N/NS(=O)(=O)c3ccc(C)c([N+](=O)[O-])c3)c3ccccc3c2=O)cc1OC` gave FEN1 inhibitor -10%, APE1 inh -8%, RECQ1 inh -4%, WRN helicase inh-1 inconclusive, L3MBTL1 inh -15%, BLM helicase inh-1 -16%, WRN helicase inh-2 19µM*, TO displacement 295% and BLM helicase inh-2 22µM*.
`CC1(C)O[C@H]2[C@@H](O1)[C@@H](C(=O)Nc1ccccc1O)O[C@@H]1OC(C)(C)O[C@@H]12` gave FEN1 inhibitor 11% and BLM helicase inh-1 1%.
For COc1ccc(OC)c(-n2c(=O)c3ccccc3c3ccccc3c2=O)c1 the results were FEN1 inhibitor 3%, APE1 inh 0%, RECQ1 inh -7%, WRN helicase inh-1 inconclusive, L3MBTL1 inh -6%, BLM helicase inh-1 -3%, WRN helicase inh-2 -15%, TO displacement -10% and BLM helicase inh-2 inconclusive.
`N=C(N)c1ccc(N=Nc2c(O)ccc3c2[nH]c2ccccc23)cc1` gave FEN1 inhibitor 28µM*, WRN helicase inh-1 11µM*, WRN helicase inh-2 8.6µM*, TO displacement 24µM* and BLM helicase inh-2 19µM*.
For COc1ccc([N+](=O)[O-])c(S(=O)(=O)c2ccc(Cl)cc2)n1 the results were FEN1 inhibitor -20%, APE1 inh inconclusive, RECQ1 inh -14%, WRN helicase inh-1 16µM*, L3MBTL1 inh -3%, BLM helicase inh-1 0%, WRN helicase inh-2 inconclusive, TO displacement -5% and BLM helicase inh-2 -16%.
For CCOc1cccc(CNc2ccc(O)cc2)c1OCc1ccc(Cl)cc1Cl the results were FEN1 inhibitor -11%, APE1 inh inconclusive, RECQ1 inh -24%, WRN helicase inh-1 inconclusive, L3MBTL1 inh inconclusive, BLM helicase inh-1 inconclusive, WRN helicase inh-2 -29%, TO displacement -27% and BLM helicase inh-2 inconclusive.
For CC(=O)Nc1cc(-c2ccc(N)cc2)cn2c(-c3cccc(C(F)(F)F)c3)cnc12 the results were WRN helicase inh-1 2%.
COc1cccc(CSc2nc3cc(OC)c(OC)cc3c3nc(CCn4nc(C)cc4C)nn23)c1 was read as FEN1 inhibitor 16% and BLM helicase inh-1 1%.
Screening Cc1nn(-c2ccccc2)c2nc(=O)n(-c3ccccc3)cc12 returned FEN1 inhibitor -4%, APE1 inh 0%, RECQ1 inh -4%, WRN helicase inh-1 inconclusive, L3MBTL1 inh 0%, BLM helicase inh-1 3%, WRN helicase inh-2 -17%, TO displacement 0% and BLM helicase inh-2 -13%.
O=C(c1ccc(=O)oc1)N1CCOCC1 was read as FEN1 inhibitor 32µM*, APE1 inh 14µM*, RECQ1 inh -10%, WRN helicase inh-1 inconclusive, L3MBTL1 inh 4.5µM*, BLM helicase inh-1 49%, WRN helicase inh-2 5.4µM*, TO displacement -1% and BLM helicase inh-2 3µM*.
For CCc1ccccc1N1C(=O)N(Cc2cccc(Cl)c2)c2ccccc2S1(=O)=O the results were FEN1 inhibitor 4% and BLM helicase inh-1 -7%.
`CCCCNc1nc(C#N)nc(Nc2ccccc2)n1` gave APE1 inh -18%, RECQ1 inh 4% and BLM helicase inh-1 -7%.
For Cc1c(Cc2ccccc2)c(=O)oc2c(O)c(O)ccc12 the results were FEN1 inhibitor inconclusive, APE1 inh 0%, RECQ1 inh inactive, WRN helicase inh-1 28µM*, L3MBTL1 inh -11%, BLM helicase inh-1 13µM*, WRN helicase inh-2 6.8µM*, TO displacement -17% and BLM helicase inh-2 6.8µM*.
`COc1cccc(CNCCSc2nnnn2C)c1OCc1ccc(Cl)cc1` gave FEN1 inhibitor 10% and BLM helicase inh-1 2%.
For COc1ccc(OC)c2nc3c(C(=O)NCCN(C)C)cccc3nc12 the results were FEN1 inhibitor 14µM*, WRN helicase inh-1 13µM*, WRN helicase inh-2 14µM*, TO displacement 11µM* and BLM helicase inh-2 22µM*.
Screening COc1ccc(F)c(Cn2cnc3c(cnn3C(C)(C)C)c2=O)c1Cl returned FEN1 inhibitor -10% and APE1 inh -6%.
